Whole data set: some 68,000 sequences, median “fluorescence intensity (a.u.)” near 9,100, cut for the highest 2% near 16,000. What follows is part of a selection rich in the highest values, with near analogues and random picks from the rest.
Molecular target: OsWRKY34 (Oryza sativa, UniProt Q0JBA9 1-250)
Test: protein-binding microarray (RPBM); PBS, 2% BSA, 51.3 ng/ul salmon testes DNA, 50 uM zinc acetate, 200 nM TF, 25 C, 1 h; high values mean tight binding
Details: protein: recombinant; tags: N-terminal polyhistidine and DsRed monomer fusion (pET32a); label: CyDye5-dUTP incorporated in the synthesized complementary strand; 3' TTTTT single-stranded linker to array surface; dsDNA, one strand shown
Procedure, shortened: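 Using Ni–NTA, transcription factors fused N-terminally to polyhistidine and DsRed were purified after expression in E. coli BL21-CodonPlus. These were incubated at 200 nM with a blocked, double-stranded custom Agilent array for 1 h at 25 °C in a buffer containing 50 µM zinc acetate, and the array was washed. The binding signal is per-feature fluorescence intensity (arbitrary units) on an Axon 4000B scanner.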

Chain of OsWRKY34 (Q0JBA9 entry or part of it): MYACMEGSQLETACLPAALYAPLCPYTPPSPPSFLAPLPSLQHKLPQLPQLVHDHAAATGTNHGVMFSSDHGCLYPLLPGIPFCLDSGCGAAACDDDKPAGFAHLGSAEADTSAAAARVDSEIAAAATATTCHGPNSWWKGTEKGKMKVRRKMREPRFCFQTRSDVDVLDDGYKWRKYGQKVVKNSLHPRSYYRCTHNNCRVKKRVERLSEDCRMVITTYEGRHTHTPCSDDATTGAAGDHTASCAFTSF

Sequence | binding signal
CCGCCGCCGCTCGCCGCCGCATTGCGTTACTCGAGCTCGCCGGAGTCACCTAGTGCAG | 8710 fluorescence intensity (a.u.)
AGCGAGCGACGGGCGGGGCGGAGCGGGGCGGGGCTGCATTCGGAGTCACCTAGTGCAG | 16700 fluorescence intensity (a.u.)
GGTGGTTCTGTGAGCCCGCGGGGTTGGGGTTGGGGCCTGGCGGAGTCACCTAGTGCAG | 12900 fluorescence intensity (a.u.)
TTGGTCGCATTTCGGGTGGTGGTGGTGGTGGTGGTGGTGGCGGAGTCACCTAGTGCAG | 13200 fluorescence intensity (a.u.)
TCTTTTGAGCACCCCACTGGCCATGGTCTTTTATCGTCCCCGGAGTCACCTAGTGCAG | 8490 fluorescence intensity (a.u.)
GCTAGACTATCATCAGCAAGCTAGCAATTAAAGGCCTTGTCGGAGTCACCTAGTGCAG | 64200 fluorescence intensity (a.u.)
GCCTATTTTTTCGTACGGAGTTGGCTTGTAGTAGTTGCATCGGAGTCACCTAGTGCAG | 8950 fluorescence intensity (a.u.)
CTCTCTTCTTCTTCCTCGCTTTGCTTGGGTTGGGTTGGAGCGGAGTCACCTAGTGCAG | 14800 fluorescence intensity (a.u.)
GGTTTGGGTTCCTCTCTCGTCTCGTCTGTTTTGTTTTCCCCGGAGTCACCTAGTGCAG | 21900 fluorescence intensity (a.u.)
TTACACGCCTAATCATCGAAAACCTAATCTTATGCTTTCTCGGAGTCACCTAGTGCAG | 8790 fluorescence intensity (a.u.)
TCAACCATAATCACTAGTGTCACAAACACCTTGAAATTCACGGAGTCACCTAGTGCAG | 8120 fluorescence intensity (a.u.)
CTACAGCCTCACACCGTCTCTCCTGCACCAGTTCCACGGACGGAGTCACCTAGTGCAG | 9510 fluorescence intensity (a.u.)
CCTCCGTTTTTAAATATTTGATGCCGTTGACTTTTTAAAACGGAGTCACCTAGTGCAG | 19900 fluorescence intensity (a.u.)
CTTATCCACCATCAATGTTCCTGACTTCAATTTTTCGTTGCGGAGTCACCTAGTGCAG | 10500 fluorescence intensity (a.u.)
CTTTTCTCCTTCGGCTATAGTGTCACTGTCCTCGCCTTCTCGGAGTCACCTAGTGCAG | 15700 fluorescence intensity (a.u.)
TCACGCATCGGCGCCGCCCTCCGGCCAGCAGCGACTCGCCCGGAGTCACCTAGTGCAG | 44600 fluorescence intensity (a.u.)
GCCGATAGAGGCATGGGGTTTGTTCAGATTGATGTCATTTCGGAGTCACCTAGTGCAG | 9370 fluorescence intensity (a.u.)
AAGTGTTTTCGTTTTTTTTTCATTCGCTATTATTTTCTTTCGGAGTCACCTAGTGCAG | 9660 fluorescence intensity (a.u.)
GGTCGCCGGATCGCGGGAGGGAGGGAGGGAGGGAGGGAGGCGGAGTCACCTAGTGCAG | 14100 fluorescence intensity (a.u.)
TGAATTTGTGGTTTTTTTTGGGGAGGGTTTTTTTTTTCTTCGGAGTCACCTAGTGCAG | 34600 fluorescence intensity (a.u.)
TTTTTTGAGCCGTATTTTTGCTCTCTTGTTACGTTTTTTTCGGAGTCACCTAGTGCAG | 17100 fluorescence intensity (a.u.)

Sequence | binding signal
CGCTCCTCGCGGCCGCCGCCGCCGCCTCCCTCCTCGCCTTCGGAGTCACCTAGTGCAG | 8660 fluorescence intensity (a.u.)
GTCACCAGTGTCCGCCAATAATTTGCACATCTTCTCATATCGGAGTCACCTAGTGCAG | 10300 fluorescence intensity (a.u.)
GATCTCTTGCAGCTGCGCATCTGTGCATGCATCCACACTACGGAGTCACCTAGTGCAG | 9260 fluorescence intensity (a.u.)
GATTTGTATTGGTTTTAATAGTAGGGGAATTTCTATACCTCGGAGTCACCTAGTGCAG | 8140 fluorescence intensity (a.u.)
CGCCGAGGGGAGGGGAGGGGAGGTTGCCATTGTTGTCCATCGGAGTCACCTAGTGCAG | 22000 fluorescence intensity (a.u.)
GCGTTGAGGGCAGGCGGCGGCGCTTGGTGGCGGTGGGGCACGGAGTCACCTAGTGCAG | 8370 fluorescence intensity (a.u.)
TTGGTTCGGTTTTTTCTGCCCGCGTCGGTTTTTGTCTCACCGGAGTCACCTAGTGCAG | 20100 fluorescence intensity (a.u.)
TTTTCGTGTTCGGGTTTGGGTTTGAGTGCCGCATCTGCAACGGAGTCACCTAGTGCAG | 21500 fluorescence intensity (a.u.)
GGTTTTTTTTGGATTTATTGCTTTGTCACGTCTGGATCGTCGGAGTCACCTAGTGCAG | 20500 fluorescence intensity (a.u.)
GCTTCCGCCGCCGCGTCTTCTCGCCCTCGACTCCGCTCTCCGGAGTCACCTAGTGCAG | 14700 fluorescence intensity (a.u.)
CAAATGGCCCACCTGTCCTAGCTTGGCCCGGCCCGGGCACCGGAGTCACCTAGTGCAG | 8680 fluorescence intensity (a.u.)
TGGTTTGCGGTGGTGCGCGCGCGGCTTCTTCTCGGGGTGGCGGAGTCACCTAGTGCAG | 9070 fluorescence intensity (a.u.)
TGTTGTTGACTTTTAAACACATGTTTGATCATTTGTCTTACGGAGTCACCTAGTGCAG | 14600 fluorescence intensity (a.u.)
TCCCCGTTACCGAGCGCCGCCGCCTCCGCCTCCACCTCTACGGAGTCACCTAGTGCAG | 10100 fluorescence intensity (a.u.)
TCCGCTTCTGCTATCTCTCGTCACTCTTCAGTCTTCACCTCGGAGTCACCTAGTGCAG | 8050 fluorescence intensity (a.u.)
TTCGAAATATTTGACACCGTTGACTTTTTAGCACATGTTTCGGAGTCACCTAGTGCAG | 30000 fluorescence intensity (a.u.)
AAAGTGCCGTATTTTTGTGTTTCTGTTGTAGTGGTAATTACGGAGTCACCTAGTGCAG | 12000 fluorescence intensity (a.u.)
TGGAGGAGGGGAGGCCGGGGATTGTTTTTATAGGGGAGGGCGGAGTCACCTAGTGCAG | 30500 fluorescence intensity (a.u.)
CTTCCCTAAATGTTTGACGCCGTTGACTTTTCTAAACATGCGGAGTCACCTAGTGCAG | 18600 fluorescence intensity (a.u.)
GGGCGCCGGTATGCTTCTTCCATTCCACCTATGTGTTTCTCGGAGTCACCTAGTGCAG | 9490 fluorescence intensity (a.u.)
GGTGGTCGGGGCTCTGACGCGGCGGGGCGGCGGAGGTGGTCGGAGTCACCTAGTGCAG | 10800 fluorescence intensity (a.u.)
